B1: design_609_7ee6ce64-4629-41e8-bcb4-ba0da017284d_1630_dldesign_0_cycle1_af2pred (protein)
chain: AAGAAAVAAASKARGEALFELAAKAKFGTEEEAKEAEAKRKALTAAAKAVKAAAGTADAAAVATAARAQAEAIL
B2: design_609_7ee6ce64-4629-41e8-bcb4-ba0da017284d_1016_dldesign_0_cycle1_af2pred (protein)
chain: AAADAKAKFDVAFLAAELRASARAAAKANPAAAPAVVDAAAERLRAAGAAGTPEAAAYADAAIARERAWAAAAAAA
B3: design_609_7ee6ce64-4629-41e8-bcb4-ba0da017284d_1124_dldesign_0_cycle1_af2pred (protein)
chain: MAEAFEFTAEGLRLLAEEKSPEEAEKYNELAEKFEELAERARTGTPEDAKAAREEGNKLVKENSELVFEAKEYKTEKDYEELK
B4: design_609_7ee6ce64-4629-41e8-bcb4-ba0da017284d_1084_dldesign_0_cycle1_af2pred (protein)
chain: SEKEKEEVLKEAKEVLEKAKKAAEELGDEEAVKRMERRLKRAEEGNLQDAEAALESGKHALENAKKKLKEKEKAA
B5: design_609_7ee6ce64-4629-41e8-bcb4-ba0da017284d_1721_dldesign_0_cycle1_af2pred (protein)
chain: SKLEEDKKKAEELKKEAEKLAEEAAKTTPEEAKKLRKELREKAKKVAEEVSPEIAKKVAEIAHEAQQKIAEAMQEIKK
B6: design_609_7ee6ce64-4629-41e8-bcb4-ba0da017284d_914_dldesign_0_cycle1_af2pred (protein)
chain: AEAEELVEKAEERYKKLKERAEKAIKEGNKNELLAVSEAAKHAAEQAEKLAPKTGEKGKEVAKKFKELSKKAEETAKK
B7: design_609_7ee6ce64-4629-41e8-bcb4-ba0da017284d_1185_dldesign_0_cycle1_af2pred (protein)
chain: KSEESKKEAEAAAKAAGEAMAKATGDKATADALAKAMLDALKAGDEAAAVAKRNEAAAIALAADPALAMDVLAEGKAAIVYAKK
B8: design_609_7ee6ce64-4629-41e8-bcb4-ba0da017284d_1401_dldesign_0_cycle1_af2pred (protein)
chain: ALAALLEGLAKAAVIVARGIRRAARYAGDPRKAGFAFIVAGEQAFLVGRADPNPVAAAVLWLTGVLLIAIGLAIEAS
B9: design_609_7ee6ce64-4629-41e8-bcb4-ba0da017284d_1938_dldesign_0_cycle1_af2pred (protein)
chain: EEELKKLIEEHMEKLAKEAEKADPEVGKEVKEALKKAKKLNVGEAISLFLSTGARAAKEIGKKDPEKGKKVKEIVDKALDEIFSK
B10: design_609_7ee6ce64-4629-41e8-bcb4-ba0da017284d_1405_dldesign_0_cycle1_af2pred (protein)
chain: DLKKKIEAEAGKSYAEGVAESAAKIIAEIDPEIAPEYAEKVKKELTALAEKLADKSLETVYKEAKAIAKKVIEEAKKKK
B11: design_609_7ee6ce64-4629-41e8-bcb4-ba0da017284d_960_dldesign_0_cycle1_af2pred (protein)
chain: DEEAYKKAKERGKKLEEKAKASNAYSAAAYYEAAYESYLQAAKQVRPELAKELKKAAEEAKAKAEEKYAEVAA
B12: design_609_7ee6ce64-4629-41e8-bcb4-ba0da017284d_1105_dldesign_0_cycle1_af2pred (protein)
chain: DALKEAAEIAAKARELAAELDYLAKKSSPELGKKYAAYAERLRKAVRETRETGVEGAEKTRKELEEVEKEVKEL
B13: design_609_7ee6ce64-4629-41e8-bcb4-ba0da017284d_1584_dldesign_0_cycle1_af2pred (protein)
chain: MNVEEAKKEAKEIRDETIAKMKAAKTPEEVAAVAHEGLQKLAEGAYKFKSNKEAEKIYEEARKEVIDAAREIAAALEAAA
B14: design_609_7ee6ce64-4629-41e8-bcb4-ba0da017284d_1964_dldesign_0_cycle1_af2pred (protein)
chain: SKESRLRRAKALAEEAIKLLEEGEYAWAAALLRAAAREAERAGNEEAAKLLREAAELAAKSALEGPKYKEEALRLAKEALEILEKE
B15: design_609_7ee6ce64-4629-41e8-bcb4-ba0da017284d_1000_dldesign_0_cycle1_af2pred (protein)
chain: GKAIEAQKLVADAFAKYRKGKANPETYEEDKAEARELLREALELDFESAKETAKFLAELAKWQNPEAGKEFAALVEEVIAEVA
B16: design_609_7ee6ce64-4629-41e8-bcb4-ba0da017284d_2027_dldesign_0_cycle1_af2pred (protein)
chain: MTPEELLAKIKELAKKAKEAKDEKEAKKYLEEAKAAAAELKANGTPETAKQASAAVAEAYENYAEAVFKIK
B17: design_609_7ee6ce64-4629-41e8-bcb4-ba0da017284d_1728_dldesign_0_cycle1_af2pred (protein)
chain: EAEKQALADAAKAAEKAAKAAKESPEKGAKAAKELAKAYPEVAKAANAAARYIEELGEEGVDAAEEILKHAIKTLKAKAAAL
B18: design_609_7ee6ce64-4629-41e8-bcb4-ba0da017284d_862_dldesign_0_cycle1_af2pred (protein)
chain: MEVAKLAHEALEAAAEGEAVAKNDPEKREKLRELARKAREAAKKGDVEEAKKLAKEVKKLAKALEKEKKEKEK
B19: design_609_7ee6ce64-4629-41e8-bcb4-ba0da017284d_900_dldesign_0_cycle1_af2pred (protein)
chain: GKEMVDKYSKERKKIAEAAKLAKEGKENPETFEKKAEEALKIAEEAAKEGDEGIKFQAENLKAYIEKLRKEK
B20: design_609_7ee6ce64-4629-41e8-bcb4-ba0da017284d_1351_dldesign_0_cycle1_af2pred (protein)
chain: AAAAAAEAARAAAAAAAVAAAAEAKTAEVAKADPSAAPYYADAAGIVVDSAAAALAAAPGAEAAAIAARGVRTINRLAESTIEAIKRR
B21: design_609_7ee6ce64-4629-41e8-bcb4-ba0da017284d_1936_dldesign_0_cycle1_af2pred (protein)
chain: SASEKTKEYLKKNDELGKKAAELSLKDEEKGLALAEKDVYIAIKASAILYKKGDEKALEHAKKFKEVAFKMLDE
B22: design_609_7ee6ce64-4629-41e8-bcb4-ba0da017284d_1733_dldesign_0_cycle1_af2pred (protein)
chain: SEKDKAIMEATFHANGALNLADVGGDKKEIEKEAKLAKEHAEKAAKLSSKEEGAKILEYVEKKVKEVEEKLKKL
B23: design_609_7ee6ce64-4629-41e8-bcb4-ba0da017284d_1354_dldesign_0_cycle1_af2pred (protein)
chain: AVAAAKAAAAKDAEEVNKLKFEAVDGDAETVEAVMKEVKARREEWLAKAKADPAAKAVYEAAAEGMDKTEKALQSVLDALKKN
B24: design_609_7ee6ce64-4629-41e8-bcb4-ba0da017284d_1726_dldesign_0_cycle1_af2pred (protein)
chain: AAAEEIAKAKAVYDKRKAKAQEYEKKGDYKGAANEYDIAAAQLGMAAAGLSPEAAAVAKALAEEAKKLAEEAEKKLAE
B25: design_609_7ee6ce64-4629-41e8-bcb4-ba0da017284d_2006_dldesign_0_cycle1_af2pred (protein)
chain: EKLLGEGYADIIVDNTKSVIAADPSKAEEYVETNKAKGLARAEKIKDTEAGKVLKEKVEKEAEKLLAEAKKAKAAAEAAA
B26: design_609_7ee6ce64-4629-41e8-bcb4-ba0da017284d_1135_dldesign_0_cycle1_af2pred (protein)
chain: SAALEHLVESLIENSTKAAEEGTPEVAKLLNAAAAAAKAGDLETALKLADQALALSPPNINVTLARSDARNALELAKK
B27: design_609_7ee6ce64-4629-41e8-bcb4-ba0da017284d_1172_dldesign_0_cycle1_af2pred (protein)
chain: MEEVEAFKKEAQKKLDEAVEYALSISDIEKSKKVADLMSEMGKHYSEAYKAMESGEKLEEAKKNIEKAEEYYKKAKEIAEEDEKKKKE
B28: design_609_7ee6ce64-4629-41e8-bcb4-ba0da017284d_1108_dldesign_0_cycle1_af2pred (protein)
chain: MQEAIDYVKKKGSELIDKLVDDLAAGEEKDDPKIAKEVLEKLEELEKEAKKLSEEAAEEAKKAIETAKRIASNA
B29: design_609_7ee6ce64-4629-41e8-bcb4-ba0da017284d_1996_dldesign_0_cycle1_af2pred (protein)
chain: AAAATAHEAIQTSTEAAEKLKKGKTEEDKELGKEIEEKRKELSRRAAEAQKEGPEAAKKAVAELAKFAEEAKKIAEEREKKRK
B30: design_609_7ee6ce64-4629-41e8-bcb4-ba0da017284d_1088_dldesign_0_cycle1_af2pred (protein)
chain: NKSKEYSDAMKELVRAAKEAAAAADALGAAKGDPALAQAIKAELEKLVFEAADGDIETAKKLAEEAKKLKEAAEKALA
B31: design_609_7ee6ce64-4629-41e8-bcb4-ba0da017284d_1121_dldesign_0_cycle1_af2pred (protein)
chain: SKEEAIKNIRELRRELREVAEEAMKEVSEEDAKKVRELASKASGKLAEERGLAVSKPELAEEALKNAKEIAEKAIEEVKKIAEKAKK
B32: design_609_7ee6ce64-4629-41e8-bcb4-ba0da017284d_962_dldesign_0_cycle1_af2pred (protein)
chain: AEAEVKAAIEELKAESEKIVEEAKKEMEKHKEDPKKVEEIRKEALKKIRELAKEVAEKTGDWKGASAVVHEAYEKLNEAYKEAIEKAK
B33: design_609_7ee6ce64-4629-41e8-bcb4-ba0da017284d_1780_dldesign_0_cycle1_af2pred (protein)
chain: MEQAELRREMVRLVREAGRILEEKAPEYPEAKEAIELLRKAVFLAGDKEKAPEALELLKKAAEIAKEIDPEAAELIKEALELAKKWKE
B34: design_609_7ee6ce64-4629-41e8-bcb4-ba0da017284d_1790_dldesign_0_cycle1_af2pred (protein)
chain: NEADKEVEELTKKIKELTKKAKEALEKGNIEEAKKYAEEAMKAIKKAREIAPKASKELQKEASKAAAEAYEVYAEVEFKSK
B35: design_609_7ee6ce64-4629-41e8-bcb4-ba0da017284d_1161_dldesign_0_cycle1_af2pred (protein)
chain: GSEEARKLQEEFGEALRRFTAAGRRLVETGREVGERTGDPEIEERARRVAEEGNRRRLEALDAGDVEAILAVADELERATEELL
B36: design_609_7ee6ce64-4629-41e8-bcb4-ba0da017284d_985_dldesign_0_cycle1_af2pred (protein)
chain: SEEVLELGEREAERLKEAGASNRSIGLVLFLAEEAAEGNLEAAEGIFRAARREAEREKEKNPEVGELLEEALERLRKAAE
B37: design_609_7ee6ce64-4629-41e8-bcb4-ba0da017284d_1448_dldesign_0_cycle1_af2pred (protein)
chain: AEEEARKERLEAAKKELNELRLKAADSGDAEKALEYAKQAEAVAEKAGIPEDGEKAARVIRSIAEALKKN
B38: design_609_7ee6ce64-4629-41e8-bcb4-ba0da017284d_1771_dldesign_0_cycle1_af2pred (protein)
chain: KKEEALNYASEMRAYLIGAAAASKLPQAPQLEAEAREKAEKVGELLSPEVAKKIKELTEQAIAGTPEERKALAREIAELVKKAVEE

What follows are binders tested against VTCN1, Q7Z7D3.
Chain of VTCN1, Q7Z7D3 (Q7Z7D3 whole entry): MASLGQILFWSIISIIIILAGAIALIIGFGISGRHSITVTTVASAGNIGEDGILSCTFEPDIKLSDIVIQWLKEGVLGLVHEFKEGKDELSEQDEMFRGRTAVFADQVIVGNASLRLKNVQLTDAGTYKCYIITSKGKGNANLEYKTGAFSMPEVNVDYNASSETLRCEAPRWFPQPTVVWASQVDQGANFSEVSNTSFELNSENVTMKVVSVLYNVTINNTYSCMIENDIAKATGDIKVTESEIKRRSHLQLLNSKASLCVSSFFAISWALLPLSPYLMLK

Binding in a display sort, inactive:
B1 not found
B2 not found
B3 not found
B4 not found
B5 not found
B6 not found
B7 not found
B8 not found
B9 not found
B10 not found
B11 not found
B12 not found
B13 not found
B14 not found
B15 not found
B16 not found
B17 not found
B18 not found
B19 not found
B20 not found
B21 not found
B22 not found
B23 not found
B24 not found
B25 not found
B26 not found
B27 not found
B28 not found
B29 not found
B30 not found
B31 not found
B32 not found
B33 not found
B34 not found
B35 not found
B36 not found
B37 not found
B38 not found
